The source of these data is PubChem BioAssay AID1259240 (Keith Lab, Institute of Cancer Science, University of …, 2017).

Molecules are shown by their SMILES. Active and inactive are the calls of the source. No stated cut-off is given here; in the data, active means fold change mostly below about -2 (no sharp cut-off); inactive means mostly above about -1.8.

This assay in a line: modulation of TERT promoter-driven luciferase – cell-based, luciferase reporter, human, primary screen (AID 1259240). The conditions noted are these: A2780 TERT promoter luciferase reporter, 16 h; at 20 µM, fold versus average of vehicle-only wells.
Consider `COC(=O)CN1C(=O)CN(c2nc(C)cc(C)n2)C1=O`, for which the fold change was -1.08 (inactive). On the same count and under the same terms, the same measure for `CCOC(=O)CCCSc1nc2sc(C)c(C)c2c(=O)[nH]1`: -3.49 (active). Take `Cc1nn2c3cc(N4CCOCC4)ccc3nc2c2ccccc12`: the fold change was -2.16 (active). With `Cc1ccc(-c2cc(C(F)F)n3ncc(C(=O)N4CC(C)OC(C)C4)c3n2)cc1` (stereo not given), the fold change is -2.07 (active). Turning to `Cc1ccc2[nH]cc(S(=O)(=O)c3ccc(F)cc3)c(=O)c2c1`, the fold change is -1.06 (inactive).

As to `O=S1(=O)NC(=NC2CCCCCC2)c2ccccc21`, the outcome was inactive. In the case of `Cc1c(NC(=O)c2ncn[nH]2)c(=O)n(-c2ccccc2)n1C`, the fold change was -1.33 (inactive). For the molecule `CN1C(=O)C2ON(c3ccc(Cl)cc3)C(c3cccs3)C2C1=O` (stereo not given), the fold change is -1.37 (inactive). Same read-out and setting: the same measure for `Cc1cc(=O)oc2c1c(C)nn2-c1ccc(C(=O)O)cc1`: -2.62 (active). As for `COc1cc(OC)cc(-c2cc(N)n(S(=O)(=O)Cc3ccccc3)n2)c1`, the fold change is 1.16 (inactive). The same measure, in the same setting: the same measure for `COC(CNS(=O)(=O)c1cccc2cccnc12)OC`: -1.06 (inactive); for `Cc1cc(C)c2c(=O)n(CC(=O)NCCC3=CCCCC3)sc2n1`: 1.18 (inactive); for `Cc1nc2sccn2c1-c1csc(Nc2ccc(O)cc2)n1`: -1.8 (inactive). Still for that read-out and setting: the same measure for `Cc1ccc(SCc2nc3sccn3c2Br)cc1`: -1.17 (inactive). Same read-out and setting: in the case of `Nc1nc(SCC(=O)c2ccc(O)cc2O)n[nH]1` it was -1.59 (inactive); in that of `O=C(CN1C(=O)COc2ccc(S(=O)(=O)N3CCOCC3)cc21)NCc1ccc2c(c1)OCO2`, 1.18 (inactive); in that of `O=C(CSc1ncnc2ccccc12)NC1CCCCC1`, 1.03 (inactive). Take `CCN1CCN(C(=O)CSc2nc(-c3ccco3)cc(C(F)(F)F)n2)CC1`: the fold change is -1.46 (inactive).

Regarding `O=C(CSc1nncc2ccccc12)Nc1ccccc1`, the fold change was 1.07 (inactive). In the case of `COc1ccc(C2c3c(n[nH]c3C)C(=O)N2c2ccc(Br)cc2)c(OC)c1` (stereo not given), the fold change was -1.34 (inactive). Same read-out and setting: in the case of `CC(=O)c1ccc2c(c1)c1ccccc1n2C` it was -3.04 (active); in that of `CCCCNC(=O)CCN1C(=O)c2ccccc2S1(=O)=O`, -1.02 (inactive). In the case of `O=C1CCCC2=C1C(c1ccccc1Cl)n1nc(-c3ccccc3)nc1N2` (stereo not given), the call was inactive. Regarding `COc1cccc(C(=O)Cn2c(=O)n(C3CCCC3)c(=O)c3cc(OC)c(OC)cc32)c1`, the fold change is -1.38 (inactive). `Cc1cc(C(=O)NC2CCCCC2)on1`: the fold change is 1.39 (inactive). On to `O=C(CSc1ncnc2ccccc12)NCc1ccc2c(c1)OCO2`, for which the fold change is -1.09 (inactive). For `COCCNC(=O)Cn1cc(/C=C2/C(=O)N(C)c3ccccc32)c2cc(Br)ccc21`, the fold change was -1.01 (inactive). As to `CN(CC(=O)Nc1nccs1)S(=O)(=O)c1ccc2c(c1)n(C)c(=O)c(=O)n2C`, the fold change was 1.27 (inactive). Same read-out and setting: the same measure for `CCCN1C(=O)C2(/C(=C(/O)c3ccc(C)cc3)C(=O)C(=O)N2CCOC)c2ccccc21` (stereo not given): 1.26 (inactive); for `CCOC(=O)CSc1n[nH]c(N)n1`: -1.02 (inactive); for `Cc1cc(C)cc(NC2=C(N3CCOCC3)C(=O)c3ccccc3C2=O)c1`: -1.02 (inactive).

With `NC(=O)c1c(NC(=O)c2cc(-c3ccc(O)cc3)on2)sc2c1CCCC2`, the molecule was classed as inactive. Regarding `Cc1ccc2oc(-c3cc(NC(=O)c4ccc5c(c4)OCCO5)ccc3O)nc2c1`, the call was active. With `CCOC(=O)N1CCC(Nc2c(N3CCN(c4ccc(C(C)=O)cc4)CC3)c(=O)c2=O)CC1`, the fold change was -1.1 (inactive). The same measure, in the same setting: the same measure for `COc1ccc(Cl)cc1S(=O)(=O)n1ccnc1C(C)C`: -4.76 (active); for `CC1(C)NC(=O)N(CC(O)COc2ccccc2)C1=O` (stereo not given): -1.3 (inactive); for `Cn1c(Cc2ccccc2)nn(CN2CCC3(CC2)OCCO3)c1=S`: -1.07 (inactive).

With `COc1ccc2nc(C)c(C(=O)OCCN(C)C)cc2c1`, the fold change was 1.5 (inactive). Turning to `O=C(c1cncc(Br)c1)N1CCN(c2ccc(N3CCOCC3)nn2)CC1`, the fold change is 1.24 (inactive). For the molecule `Cc1ccccc1-n1cnc2c(sc3nc(N4CCOCC4)c4c(c32)CC(C)(C)OC4)c1=O`, the fold change is -1.84 (inactive).
